A number with no mark means an inactive call.
Test: budding yeast growth changes without added modifier – OD600, strain BY4716, 24 h, basal condition, primary screen (AID 1173)
Conditions: S. cerevisiae BY4716 growth, OD600, 24 h; higher = more signal, called active from +8 up or from −8 down
O=C1OCC=C[C@H]2OC34C=CCN(CCN5CCOCC5)C(=O)[C@H]3N(CCCO)C(=O)[C@@H]4[C@@H]12 (stereo partly specified) showed a z-score of -0.187.
For [N-]=[N+]=Nc1ccccc1C[C@@]1(C(=O)NCCN2CCOCC2)N=C(c2ccc(OCCCO)cc2)O[C@@H]1c1ccccc1, the z-score was -4.41.
For COc1ccc(C(=O)Nc2ccc(CN3C(=O)[C@@]4(O[C@@H](CCO)[C@H]([Si](C)(C)c5ccc(OC)cc5)[C@H]4C)c4ccccc43)cc2)cc1, the z-score was -3.8.
CC(C)(C)OC(=O)CC[C@@]1(C(N)=O)N=C(c2ccc(OCCCO)cc2)O[C@@H]1c1ccccc1 gave a z-score of -0.63.
In the case of COc1ccc(C(=O)Nc2ccc(CN3C(=O)[C@@]4(O[C@@H](CC(=O)N5CCC[C@H]5CO)[C@H]([Si](C)(C)c5ccc(OC)cc5)[C@H]4C)c4ccccc43)cc2)cc1, the z-score is reported as -0.871.
CN1C(=O)C2C=CC(C(O)C3CCCCC3)N(Nc3ccc([N+](=O)[O-])cc3[N+](=O)[O-])C2C1=O (stereo unspecified) gave a z-score of 0.819.
For CN1C(=O)C2C=CC(C(O)Cc3ccccc3)N(Nc3ccccc3)C2C1=O (stereo unspecified), the z-score was -0.836.
COc1ccc(CCNC(=O)[C@@]2(Sc3ccc(C)cc3)CC(=O)N(C3CCCCC3)[C@@H]2c2ccc(CO)cc2I)cc1 showed a z-score of 0.0658.
Compound O=C1OCCC/C=C\[C@H]2OC34C=CCN(CCN5CCOCC5)C(=O)[C@H]3N(CCCO)C(=O)[C@@H]4C12 (stereo partly specified) has a z-score of -0.314.
For C=CCC(OC(C)=O)[C@@H]1[C@@H](N(Cc2ccc(-c3ccccc3)cc2)C(=O)Cc2ccc(F)cc2)c2cc(OCCCO)ccc2N1C(=O)c1ccc(-c2ccccc2)cc1 (stereo partly specified), the z-score was -1.65.
O=C(c1ccccc1)N1Cc2ccccc2[C@@H]2OC(c3ccc(OCCCO)cc3)=N[C@]2(Cc2ccccc2)C1=O showed a z-score of -0.485.
Compound COC(=O)C(CC#Cc1ccc2c(c1)[C@]1(C(=O)N2)[C@H](C(=O)O)[C@H]2C(=O)O[C@H](c3ccccc3)[C@H](c3ccccc3)N2[C@@H]1c1ccc(O)cc1)C(=O)OC has a z-score of 0.183.
In the case of O=C1NCC(=O)N2[C@@H]1C[C@@H](C(=O)O)[C@H]2c1cccc(OCCO)c1, the z-score is reported as -0.816.
For C=CCNC(=O)[C@@H]1[C@H]2C(=O)O[C@H](c3ccccc3)[C@H](c3ccccc3)N2[C@H](c2ccc(OCCO)cc2)[C@@]12C(=O)Nc1ccc(C#CCCO)cc12, the z-score was 1.02.
C=C(/C(=C/C[C@@H](OC(C)=O)c1ccc(OCCO)cc1)c1cnc2ccccc2c1)C(C)C gave a z-score of -2.05.
CN(C)C(=O)[C@]1(Cc2ccccc2N=[N+]=[N-])N=C(c2ccc(OCCCO)cc2)O[C@@H]1c1ccccc1 showed a z-score of -1.87.
COc1ccc(CCN2C(=O)[C@@]3(c4ccc([N+](=O)[O-])cc4)CC(=O)N(C4CCCCC4)[C@@H]3c3ccc(CO)cc32)cc1 showed a z-score of 1.37.
For C[N+](C)(C)CCCCNC(=O)[C@H]1C[C@H]2C(=O)N[C@@H](Cc3ccccc3)C(=O)N2[C@H]1c1ccc(O)cc1, the z-score was 0.606.
Compound O=C1O[C@H](c2ccccc2)[C@H](c2ccccc2)N2[C@H]1[C@@H](C(=O)N1CCN(c3ncccn3)CC1)[C@]1(C(=O)Nc3ccc(C#CC4=CCCCC4)cc31)[C@H]2c1ccc(O)cc1 has a z-score of 0.866.
For COC(=O)[C@@]1(Cc2ccccc2)[C@H]2c3cc(C(=O)N(C)C)n(CCSCCO)c3C[C@H]2CN1C(=O)c1ccccc1, the z-score was 0.319.
Work on CC(C)OC(=O)C=C1C[C@@H](c2ccccc2C(F)(F)F)O[C@@H](c2ccccc2C(F)(F)F)O1 yielded a z-score of 0.0349.
With COCCCNC(=O)[C@@]1(Cc2ccccc2)N=C(c2ccc(OCCCO)cc2)O[C@H]1c1ccccc1 the z-score was -1.05.
CCCCC=C[C@@H](NC(=O)Oc1cccc(C(F)(F)F)c1)c1ccccc1 showed a z-score of 1.74.
For O=C1C2C=CC(C(O)C(c3ccccc3)c3ccccc3)N(n3cnnc3)C2C(=O)N1Cc1ccccc1 (stereo unspecified), the z-score was -1.94.
With Cc1ccc(S[C@]2(C(=O)NCC(C)C)CC(=O)N(Cc3cc(C(F)(F)F)cc(C(F)(F)F)c3)[C@@H]2c2ccc(CO)cc2I)cc1 the z-score was -3.38.
COc1cc2c(cc1O)C(C1CC1)N(Cc1cc3c(cc1Br)OCO3)CC2 (stereo unspecified) showed a z-score of -2.67.
For CCCCC(=C=CC[C@@H](O)c1ccccc1OCCO)CCO, the z-score was -2.07.
C=CCOC(=O)[C@@H]1[C@H]2C(=O)O[C@H](c3ccccc3)[C@H](c3ccccc3)N2[C@H](c2ccc(OCCOC(=O)[C@@H]3C[C@@H]4C(=O)N[C@@H](Cc5ccccc5)C(=O)N4[C@@H]3c3ccc(O)cc3)cc2)[C@@]12C(=O)Nc1ccc(I)cc12 gave a z-score of 0.963.
For C=CCNC(=O)[C@@H]1[C@H]2C(=O)O[C@H](c3ccccc3)[C@H](c3ccccc3)N2[C@H](c2ccc(OCCO)cc2)[C@@]12C(=O)Nc1ccc(C#Cc3ccc(OC)cc3)cc12, the z-score was 1.84.
Work on CCOC(=O)C[C@H]1[C@H](OC(=O)Cc2ccc3c(c2)OCO3)[C@@H](NC(=O)c2ccc(-c3ccccc3)cc2)c2cc(OCCCO)ccc2N1C(=O)c1ccc2ccccc2n1 yielded a z-score of -2.85.
For Cc1ccc(S[C@]2(C(=O)NCC(F)(F)F)CC(=O)N(C(C)C)[C@@H]2c2ccc(CO)cc2I)cc1, the z-score was -1.52.
With C=CCC(OC(C)=O)[C@@H]1[C@@H](N(Cc2ccc(-c3cccc(C(F)(F)F)c3)o2)C(=O)Cc2ccc(F)cc2)c2cc(OCCCO)ccc2N1C(=O)Cc1ccc(OC)cc1 (stereo partly specified) the z-score was -0.546.
For COCCCN1C(=O)[C@@]2(Cc3ccccc31)c1ccccc1C(=O)N(Cc1ccccc1C(F)(F)F)[C@H]2c1ccc(CO)cc1, the z-score was 0.947.
In the case of CCOC1=C2C(CN(S(=O)(=O)c3ccc(C)cc3)C2c2ccc(C)cc2)C2C(=O)N(c3ccccc3)C(=O)C2C1 (stereo unspecified), the z-score is reported as 0.941.
For CC(C)(C)OC(=O)CC[C@@]1(C(=O)NCC(O)CO)N=C(c2ccc(OCCCO)cc2)O[C@@H]1c1ccccc1N=[N+]=[N-] (stereo partly specified), the z-score was -0.69.
Compound [N-]=[N+]=NCc1ccccc1C[C@]1(C(=O)N2CCOCC2)N=C(c2ccc(OCCCO)cc2)O[C@H]1c1ccccc1N=[N+]=[N-] has a z-score of -1.05.

From PubChem BioAssay
